Source: PubChem
Most compounds without a hit are left out; they make up all but 11% or so of the library.
JMJD2A Tudor – inhibitors of human JMJD2A Tudor domain. O75164. AlphaScreen JMJD2A-Tudor / H3K4me3 peptide binding. Potency, µM (titrated, usually from 114 µM), most hits filed as inhibitors. actives 4.4% (n = 390,000); also: nearly all actives have a fitted effect of over 50% in size
BAZ2B block – blocks human BAZ2B | Q9UIF8 | AlphaScreen BAZ2B-H3K14Ac peptide displacement | Potency, µM (titrated, usually from 114 µM), usual class: inhibitors | actives 4.4% (n = 360,000) | AID 504333; also: nearly all actives have a fitted effect of over 60% in size
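In this displacement format the biotinylated H3(5-23) peptide acetylated at Lys14 serves as ligand at 50 nM, with BAZ2B at 50 nM in PBS pH 7.4 containing 0.01% Tween-20. Donor and acceptor beads are 10 ug/mL final.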
G9a block – G9a (human) methyltransferase inhibition. Q96KQ7. G9a H3K9 monomethylation, AlphaScreen, 2 h. Potency, µM (series often up to 102 µM), hits mostly inhibitors. actives 8.8% (n = 350,000). AID 504332; also: nearly all actives have a fitted effect of over 75% in size
Target sequence (Q96KQ7 913-1193 limits assumed): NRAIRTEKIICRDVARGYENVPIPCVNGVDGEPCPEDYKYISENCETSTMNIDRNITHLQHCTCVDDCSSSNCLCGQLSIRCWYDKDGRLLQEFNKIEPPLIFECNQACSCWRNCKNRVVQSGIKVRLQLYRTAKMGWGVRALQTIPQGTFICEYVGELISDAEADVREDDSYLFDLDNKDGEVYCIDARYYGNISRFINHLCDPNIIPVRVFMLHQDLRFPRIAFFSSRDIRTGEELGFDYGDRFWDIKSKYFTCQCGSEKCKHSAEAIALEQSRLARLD
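Using a bead-based AlphaScreen, monomethylated H3K9 product from 2 h room-temperature reactions (G9a 20 nM, peptide 500 nM, SAM 20 uM) was detected with 0.5 ug/mL rabbit anti-H3K9me1 antibody.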
HP1b chromo inh – inhibitors of HP1-beta chromodomain binding to methylated histone tails; actives 0.56% (n = 390,000); Potency, µM (highest dose often 114 µM), actives largely listed as inhibitors; AID 540317; AlphaScreen HP1-beta / biotin-H3K9me3 peptide binding; also: nearly all actives have a fitted effect of over 70% in size
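Compound inhibition of the preformed complex between 50 nM HP1-beta and 50 nM biotinylated H3K9me3 peptide was read by AlphaScreen. Buffer was PBS pH 7.4 with 0.01% Tween-20. Incubations ran 30 min at room temperature, with 10 ug/mL donor/acceptor beads.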
PI5P4Ka inh – inhibitors of human PI5P4K alpha | PI5P4Kalpha enzyme, ADP-Glo luminescence, 60 min; hits give low values | max response, % | actives 1.2% (n = 330,000); active = max response of -50% or lower; inconclusive = between -30% and -50%; inactive = -30% or higher; also: value at the top dose of about 77 µM
Target sequence (P48426 whole entry, looked up): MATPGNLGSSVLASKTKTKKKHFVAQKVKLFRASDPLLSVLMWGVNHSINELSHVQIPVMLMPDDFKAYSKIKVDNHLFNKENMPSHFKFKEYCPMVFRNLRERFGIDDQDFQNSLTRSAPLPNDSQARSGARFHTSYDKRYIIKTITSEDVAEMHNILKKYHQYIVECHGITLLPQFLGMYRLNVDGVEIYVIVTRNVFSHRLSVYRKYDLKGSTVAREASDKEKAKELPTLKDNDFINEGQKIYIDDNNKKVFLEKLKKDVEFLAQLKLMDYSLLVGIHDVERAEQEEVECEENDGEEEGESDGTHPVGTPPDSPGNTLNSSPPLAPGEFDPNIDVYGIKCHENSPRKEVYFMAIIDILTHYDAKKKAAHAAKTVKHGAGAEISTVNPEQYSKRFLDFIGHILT
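qHTS, 1536-well: enzyme/substrate mix, compound by pin tool, 5 microM ATP final; RT 60 min; ADP-Glo reagents 1 (45 min) then 2 (30 min); luminescence.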
L3MBTL1 inh – L3MBTL1 (human) inhibition | actives 0.66% (n = 230,000) | Potency, µM (titrated, usually from 57.1 µM), most hits filed as inhibitors | AlphaScreen L3MBTL1–H3K9me1 peptide binding | Q9Y468; also: nearly all actives have a fitted effect of over 60% in size
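First, the protein-peptide complex forms for 30 min at room temperature (L3MBTL1 50 nM, biotinylated H3K9me1 peptide 75 nM). Next, compounds are pin-transferred and incubated 30 min. Finally, AlphaScreen beads are added and read after 30 min.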
A number is an active result; . = inactive; ? = inconclusive; / = not tested or not shown; ! = not confirmed by another sample; [ ] = remark or other dose. Unless noted, calls follow the shape of the dose curve; as a rule, active = well fitted inhibition curve with a large enough effect; inconclusive = small, poorly fitted or top-dose-only effect; inactive = no such curve, though single readings can be large or run the other way.

SMILES	JMJD2A Tudor	BAZ2B block	G9a block	HP1b chromo inh	PI5P4Ka inh	L3MBTL1 inh
COc1ccc(/C=C/C(=O)c2ccncc2)c2ccccc12	56.2µM	.	?	.	.	.
COc1ccc2[nH]c(C(=O)N3CCc4ccccc4C3)c(C)c2c1	.	.	.	.	.	/
COc1cccc(Cn2c(=O)c(-c3ccc(Cl)cc3)nc3cnc(OC)nc32)c1	/	/	.[0.501 µM]	/	/	/
Cc1cccc(N2C(=O)CC(Sc3ccccc3C(=O)O)C2=O)c1 (stereo unspecified)	45µM	.	?	.	.	.
COc1cccc(C2CC(=O)Nc3c2ccc(C)c3C)c1OC (stereo unspecified)	.	.	.	.	/	/
O=C(CSc1ccc(-c2ccccn2)nn1)c1ccc([N+](=O)[O-])cc1	?	8.9µM	40µM	.	.	/
CCCCOc1ccccc1C(=O)N(Cc1cccc(F)c1)C1CCS(=O)(=O)C1 (stereo unspecified)	.	.	.	.	/	/
O=C(Nc1ccccc1N1CCCC1)C1CCCO1 (stereo unspecified)	.	.	28.2µM	.	.	.
Cc1ccc(S(=O)(=O)N2CC=C(C(=O)NCc3ccc(F)cc3)CC2)cc1	/	.	22µM	/	/	.
C=CCn1c(SCc2csc(-c3ccc(Cl)cc3)n2)nnc1-c1ccccc1OC	.	.	71µM	.	.	.
CC1CCCN(CCSc2ccc(Cl)cc2)C1 (stereo unspecified)	?	.	11µM	?	.	.
COCCn1c(=O)c(-c2cn(C)c3ccccc23)nc2cnc(Oc3cccc(Cl)c3)nc21	/	/	.[0.501 µM]	/	/	/
CN(C)S(=O)(=O)c1cccc(-n2sc3ccccc3c2=O)c1	14µM	4.5µM	.	.	-91	.
Cc1ccc2nc(SCC(=O)c3c(N)n(C)c(=O)n(C)c3=O)[nH]c2c1	.	?	0.89µM	.	.	.
CCn1c(=NC(=O)c2ccc(S(=O)(=O)N3CCCCC3)cc2)sc2cccc(OC)c21	.	.	.	.	/	/
CCOC(=O)c1c(NC(=O)c2ccc(S(=O)(=O)N3CCC(C)CC3)cc2)sc2c1CCN(CC)C2	.	.	.	.	/	/
O=C(O)c1ccccc1C(=O)NNc1cccc(Cl)n1	.	.	45µM	.	.	.
CN1C(=O)/C(=C\c2ccc(N(C)C)cc2)OC1=S	25µM	.	.	.	.	.
COc1ccccc1CC(=O)Nc1ccc2c(C)cc(=O)oc2c1	.	.	71µM	.	.	.
Cc1ccc(C(=O)O)cc1NC(=S)NC(=O)Cc1ccccc1	.	.	.	.	.	.
Cc1cccc(C)c1NC(=O)CSc1ncnc2nc[nH]c12	.	.	.	.	/	.
COc1cccc(NC(=O)c2nnn(Cc3cccc(C(F)(F)F)c3)c2N)c1	.	.	.	.	/	/
CCCOc1ccc(C(C(=O)OCCN(CC)CC)c2ccccc2)cc1 (stereo unspecified)	.[11.4 µM]	50.1µM	8.91µM	.	.	/
O=C1CCC(C(=O)OCC(=O)N2N=C3/C(=C/c4ccccc4)CCCC3C2c2ccccc2)N1 (stereo unspecified)	?	?	56µM	.	/	/
CSc1ccc(C(=O)c2[nH]c(=O)[nH]c2C)cc1	.	.	10.6µM!	.	?	.
SMILES	JMJD2A Tudor	BAZ2B block	G9a block	HP1b chromo inh	PI5P4Ka inh	L3MBTL1 inh
COc1ccc(/C=N/NC(=O)c2ccc(O)cc2O)cc1CSc1ccccn1	?	56.2µM	50.1µM	?	-71.0	?
CN(C)c1ccc(C2CC(c3cccc(NS(C)(=O)=O)c3)=NN2C(=O)c2ccccc2)cc1 (stereo unspecified)	.[11.4 µM]	20µM	/	?	.	?
O=C(CCCn1c(=O)oc2ccccc21)N1CCc2ccccc2C1	.	.	.	.	.	.
CCOC(=O)c1c(-c2ccccc2)oc2ccc(NS(=O)(=O)c3ccc(C(C)C)cc3)cc12	.	.	.	.	/	/
CSc1ccc(CNC(=O)C2CCN(c3nnc(-n4cccc4CNc4ccc(C)cc4)s3)CC2)cc1	?	.	.	.	/	/
CCCCCCCCCCCC(=O)OCC(O)C1OCC(O)C1O (stereo unspecified)	/	/	.[12.7 µM]	/	/	/
COc1ccc(-n2c(SCC(=O)NC3CCCCC3)nc3c([nH]c4ccccc43)c2=O)cc1	.	.	.	.	/	/
CCN(Cc1ccccc1)C(=O)Cn1c(=O)n(-c2ccc(Cl)cc2)c(=O)c2c(C)c(C(=O)N(C)C)sc21	13µM	.	.	.	/	/
O=C(Nc1ccc(Cc2ccncc2)cc1)C1CC1	.	.	.	.	/	.
N#CCN1CCN(CC(=O)c2ccc(Br)cc2)CC1	.	.	12.6µM	.	.	/
CCOC(=O)c1c(C=O)c(C)n(Cc2ccc(Cl)cc2)c1C	?	.	.	.	/	/
COc1ccc(-c2cccc(C(=O)N3CCOCC3)c2)cc1	.	.	.	.	.	.
CNC(=O)c1c(NC(=O)CCS(=O)(=O)c2ccc(C)cc2)sc2c1CCN(C(=O)OC)C2	.	.	50µM	.	.	.
COc1ccc(C2/C(=C(\O)c3ccc4c(c3)OCCO4)C(=O)C(=O)N2Cc2cccnc2)cc1OC (stereo unspecified)	.	.	?	.	.	/
CCN(CC)S(=O)(=O)c1ccc2c(c1)N(CC(=O)Nc1ccc(F)cc1F)C(=O)C1CCCN21 (stereo unspecified)	.	.	.	.	/	/
Clc1cccc(CSc2nc3ccncc3[nH]2)c1	.	.	?	.	.	/
Cc1[nH]n(-c2ccccc2)c(=O)c1/C=N/NC(=O)COc1ccccc1[N+](=O)[O-]	79µM	79µM	.	.	.	.
Cc1ccc(C(=O)O)cc1NC(=S)NC(=O)c1ccc(COc2ccccc2)cc1	?	50µM	/	.	.	/
CCN1CCN(C(CNS(=O)(=O)c2ccc(Cl)cc2)c2cccnc2)CC1 (stereo unspecified)	.	.	79µM	.	.	/
CN1/C(=C\C(=S)NC(=O)c2ccc([N+](=O)[O-])cc2)C(C)(C)c2ccccc21	50.1µM	?	44.7µM	?	.	.
Cc1ncc(CN2CCCC(C(=O)Nc3ccc(-c4ccco4)cc3)C2)n1C (stereo unspecified)	.	.	.	?	.	/
Cc1cccc(-c2noc(CN(C(C)C)S(=O)(=O)c3ccc(Br)cc3)n2)c1	.	.	.	.	/	/
CN1CCN(C(c2cccc(C(F)(F)F)c2)c2nnnn2C(C)(C)C)CC1 (stereo unspecified)	.	.	?	.	/	.
CC(C)(C)C(=O)Oc1ccc(S(=O)(=O)Nc2ccccc2C(=O)NCC(=O)O)cc1	/	/	.[12.7 µM]	/	/	/
O=C(CSc1nnc(CNC(=O)c2ccccc2F)o1)c1ccccc1	?	.	70.8µM	.	.	.
SMILES	JMJD2A Tudor	BAZ2B block	G9a block	HP1b chromo inh	PI5P4Ka inh	L3MBTL1 inh
NNc1nc2c(Cl)ccc(Cl)c2s1	45µM	50µM	?	.	?	.
Cc1ccc(-c2nc(S(=O)(=O)c3ccc(C)cc3)c(N3CCOCC3)o2)cc1	79µM	?	4.5µM	?	?	/
CC(=O)Nc1ccc(N(CC(O)Cn2c3ccccc3c3ccccc32)S(=O)(=O)c2ccc(C)cc2)cc1 (stereo unspecified)	.	.	10µM	.	.	.
O=S(=O)(Nc1nc2ccccc2nc1Cl)c1cccc(C(F)(F)F)c1	.	.	.	.	.	/
CCOc1ccc(NC(=S)NCc2ccc3[nH]c(C)cc3c2)cc1	50µM	/	?	.	.	/
Fc1ccccc1-c1n[nH]c(=S)n1C1CC1	/	.	8.9µM	/	/	/
